According to PubChem BioAssay (Tox21):
Records with an inconclusive call do not appear. The source made the active and inactive calls. Unless noted, calls come from the whole dose curve; as a rule, active = well fitted curve in the direction sought with a large enough effect in the repeat runs; inconclusive = weak or mixed curves; inactive = no such curve, though single readings can be large; an effect the other way counts as inactive or inconclusive.

Experiments:
[1] = A CellTox Green Cytotoxicity Assay to monitor cytotoxicity in HepG2 cells - 8 hour (AID 1224890); note: nearly all actives have a fitted effect of over 45% in size
Method in brief: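 Read-out is fluorescence of a cyanine dye excluded from live cells that stains DNA of dead HepG2 cells, with signal proportional to cytotoxicity. Plates were read at 0, 8, 16, 24, 32 and 40 h after compound addition.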

[2] = qHTS assay to identify small molecule antagonists of the estrogen receptor alpha (ER-alpha) signaling pathway using the BG1 cell line in the presence of 0.1 nM 17-beta-estradiol - cell viability counter screen (AID 1259241); note: nearly all actives have a fitted effect of over 40% in size
Method in brief: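 VM7Luc4E2 cells (endogenous ER-alpha, 4×ERE-luciferase), hormone-starved 5 days in charcoal-stripped FBS, were treated with compounds plus 0.1 nM 17beta-estradiol for 22 hr at 37C; viability read in same wells as CellTiter-Fluor live-cell protease fluorescence.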

[3] = qHTS assay to identify small molecule antagonists of the androgen receptor (AR) signaling pathway using the MDA cell line in the presence of 0.5 nM R1881 - cell viability counter screen (AID 1259242); note: nearly all actives have a fitted effect of over 45% in size
Method in brief: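 Counter screen for cytotoxicity run in the same wells as the AR antagonist reporter screen: MDA-kb2 cells were treated 16 hr with test compounds and 0.5 nM R1881, then live-cell protease activity was measured by fluorescence.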

[4] = target: Estrogen receptor (Homo sapiens) (UniProt P03372); experiment: qHTS assay to identify small molecule antagonists of the estrogen receptor alpha (ER-alpha) signaling pathway using the BG1 cell line in the presence of 0.1 nM 17-beta-estradiol (AID 1259244); note: nearly all actives have a fitted effect of over 50% in size
Chain of Estrogen receptor (Homo sapiens) (P03372 whole entry, looked up): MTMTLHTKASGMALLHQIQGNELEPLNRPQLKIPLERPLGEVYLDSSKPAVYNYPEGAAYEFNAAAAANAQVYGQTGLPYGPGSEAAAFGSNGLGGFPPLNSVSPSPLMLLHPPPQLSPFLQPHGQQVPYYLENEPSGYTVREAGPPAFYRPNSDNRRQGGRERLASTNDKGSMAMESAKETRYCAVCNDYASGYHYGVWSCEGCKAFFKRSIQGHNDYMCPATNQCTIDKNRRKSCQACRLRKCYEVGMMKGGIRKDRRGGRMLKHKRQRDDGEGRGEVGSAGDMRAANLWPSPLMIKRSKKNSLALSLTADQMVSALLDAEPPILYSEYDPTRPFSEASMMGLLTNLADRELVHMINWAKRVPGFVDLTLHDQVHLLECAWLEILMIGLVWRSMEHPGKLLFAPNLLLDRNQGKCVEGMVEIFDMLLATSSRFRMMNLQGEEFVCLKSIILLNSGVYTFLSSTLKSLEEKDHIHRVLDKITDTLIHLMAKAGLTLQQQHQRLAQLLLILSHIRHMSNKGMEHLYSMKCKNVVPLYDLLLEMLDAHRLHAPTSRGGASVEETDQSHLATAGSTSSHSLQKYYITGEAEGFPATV
Method in brief: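 Cells: VM7Luc4E2, endogenous ER-alpha, 4x ERE-luc stable. Pre-culture 5 d, phenol red-free, charcoal-stripped FBS. Plated 24 h, compound + E2 0.1 nM final, 22 h 37C/5% CO2. Readout ONE-Glo luminescence.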

[5] = qHTS assay to identify small molecule HDAC inhibitors (AID 1259364); note: top concentration of the series differs between compounds; nearly all actives have a fitted effect of over 45% in size
Method in brief: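 Luminescence from a cell-permeant luminogenic class I/II HDAC substrate reports endogenous deacetylase activity in intact HCT-116 cells treated with compounds for 2 h.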

[6] = qHTS assay to identify small molecule agonists of the sonic hedgehog signaling (Shh) pathway - cell viability counter screen (AID 1259366); note: nearly all actives have a fitted effect of over 50% in size
Method in brief: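 NIH/3T3-derived 3T3 Gli1-Luc cells (stable Gli1-responsive firefly luciferase reporter) were seeded, rested 4 hr at 37 C/5% CO2, then exposed to compounds in DMSO for 24 hr; viability was read by CellTiter-Fluor fluorescence in the same wells.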

[7] = qHTS assay to identify small molecule antagonists of the sonic hedgehog signaling (Shh) pathway - cell viability counter screen (AID 1259367); note: nearly all actives have a fitted effect of over 55% in size
Method in brief: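 After a 4 hr settling period, 3T3 Gli1-Luc cells were treated with DMSO-dissolved chemicals and conditioned medium, kept 24 hr at 37C in 5% CO2, and assayed for viability by CellTiter-Fluor fluorescence following 1 hr reagent incubation.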

[8] = qHTS assay to identify small molecule agonists of the sonic hedgehog signaling (Shh) pathway (AID 1259368; calls by dose curve; note: series mostly up to about 92 µM; nearly all actives have a fitted effect of over 15% in size)
Method in brief: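 3T3Gli1-Luc (NIH/3T3 clone, stable Gli1-Luc); 4 hr pre-incubation, then cpd in DMSO 24 hr, 37 C/5% CO2; luciferase reagent 30 min RT; luminescence.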

[9] = qHTS assay to identify small molecule antagonists of the sonic hedgehog signaling (Shh) pathway (AID 1259369; calls by dose curve; note: nearly all actives have a fitted effect of over 45% in size)
Method in brief: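 3T3Gli1-Luc, conditioned-medium-stimulated, 24hr cpd, 37C/5% CO2; Gli1-driven firefly Luc luminescence after 30min RT with luciferase reagent. Cells plated 4hr before cpd.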

[10] = target: Estrogen receptor beta (Homo sapiens) (UniProt Q92731); experiment: qHTS assay to identify small molecule antagonists of the estrogen receptor beta (ER-beta) signaling pathway (AID 1259378; active = well fitted inhibition curve with a large enough effect in the signal ratio in the repeat runs, not every such curve was filed as active; the % refers to the signal ratio)
Chain of Estrogen receptor beta (Homo sapiens) (Q92731 whole entry, looked up): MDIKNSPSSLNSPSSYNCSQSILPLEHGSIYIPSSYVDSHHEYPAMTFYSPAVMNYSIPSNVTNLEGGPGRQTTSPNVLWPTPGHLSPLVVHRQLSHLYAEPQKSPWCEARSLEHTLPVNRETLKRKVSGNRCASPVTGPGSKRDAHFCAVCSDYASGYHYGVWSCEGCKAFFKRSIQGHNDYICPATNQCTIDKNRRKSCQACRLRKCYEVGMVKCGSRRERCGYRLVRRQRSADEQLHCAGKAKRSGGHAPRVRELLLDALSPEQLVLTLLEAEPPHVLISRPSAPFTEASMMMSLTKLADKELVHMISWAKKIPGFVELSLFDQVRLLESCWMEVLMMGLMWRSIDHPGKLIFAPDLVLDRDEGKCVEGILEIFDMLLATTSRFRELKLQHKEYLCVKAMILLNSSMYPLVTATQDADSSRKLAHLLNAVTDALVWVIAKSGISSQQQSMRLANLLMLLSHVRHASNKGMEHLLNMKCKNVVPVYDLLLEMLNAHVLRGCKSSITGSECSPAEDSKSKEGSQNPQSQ
Method in brief: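 ER-beta-UAS-bla HEK293T (GripTite) cells in 2% charcoal-stripped FBS medium were preincubated 6 hr at 37C, dosed with compound, then stimulated with 1 nM E2 (final) for 16 hr; beta-lactamase reporter read by B/G FRET fluorescence after 2 hr substrate loading.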

[11] = qHTS assay to identify small molecule agonists of the androgen receptor (AR) signaling pathway in the presence of an antagonist - cell viability counter screen (AID 1259379);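 note: MDA-kb2 human breast cancer cells carrying an MMTV luciferase reporter; series mostly up to about 92 µM; nearly all actives have a fitted effect of over 25% in size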
Method in brief: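 Cells: MDA-kb2 (MMTV-luc, AR and GR elements), 3,000/well, 5 hr settle. Added: nilutamide 3.0uM final, then compounds (15 conc.). Incubation: 16 hr, 37C, no CO2. Read-out: CellTiter-Fluor, 1 hr, fluorescence.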

[12] = qHTS assay to identify small molecule antagonists of the estrogen receptor beta (ER-beta) signaling pathway - cell viability counter screen (AID 1259382); note: series mostly up to about 92 µM; nearly all actives have a fitted effect of over 55% in size
Method in brief: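 Cells: ER-beta-UAS-bla HEK293T, 2,000/well, 2% CS-FBS, 6 hr settle. Cpd + E2 (1nM final), 16 hr, 37C/5% CO2. Bla FRET substrate 2 hr RT, then CellTiter-Glo 30 min RT, luminescence.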

[13] = target: Estrogen receptor (Homo sapiens) (UniProt P03372); experiment: qHTS assay to identify small molecule agonists of the estrogen receptor alpha (ER-alpha) signaling pathway in the presence of an antagonist (AID 1259383; calls by dose curve; note: top concentration of the series differs between compounds; nearly all actives have a fitted effect of over 15% in size)
Method in brief: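 VM7Luc4E2, endog. ER-alpha + 4×ERE-luc; charcoal-stripped FBS, phenol red-free, 5 d; 24hr plating; +10.0nM ICI-182,780 (final); cpds 15 conc, 22hr, 37C/5% CO2; ONE-Glo luminescence.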

[14] = qHTS assay to identify small molecule agonists or antagonists of the thyroid stimulating hormone receptor (TSHR) signaling pathway - wild type cell line counter screen (AID 1259384; calls by dose curve)
Method in brief: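 Wild-type HEK293 cells were plated 18 h at 37 C/5% CO2, pin-dosed with compound plus Ro20-1724 medium, held 30 min at room temperature, then given cAMP-d2 and anti-cAMP-cryptate; fluorescence was read after 1 h. Fifteen concentrations, triplicate.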

[15] = qHTS assay to identify small molecule HDAC inhibitors - cell viability counter screen (AID 1259365); note: series mostly up to about 92 µM; nearly all actives have a fitted effect of over 50% in size
Method in brief: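 Wild-type HCT-116 cells were seeded at 1,500 per well, incubated overnight at 37 C, then exposed to compounds in DMSO for 2hr. Viability was read by CellTiter-Glo luminescence after 30min at room temperature.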

[16] = target: Estrogen receptor beta (Homo sapiens) (UniProt Q92731); experiment: qHTS assay to identify small molecule agonists of the estrogen receptor beta (ER-beta) signaling pathway (AID 1259377; active = well fitted activation curve with a large enough effect in the signal ratio in the repeat runs, not every such curve was filed as active; the % refers to the signal ratio)
Method in brief: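 ER-beta-UAS-bla HEK293T (GripTite) cells carrying a UAS-driven beta-lactamase reporter, in medium with 2% charcoal-stripped FBS, were exposed to compounds for 16 hr at 37C; LiveBLAzer B/G FRET substrate was then added and fluorescence read after 2 hours at room temperature.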

[17] = qHTS assay to identify small molecule agonists of the estrogen receptor beta (ER-beta) signaling pathway - cell viability counter screen (AID 1259380); note: nearly all actives have a fitted effect of over 30% in size
Method in brief: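 HEK293T ER-beta-UAS-bla; 2% CS-FBS; 6 hr pre-plate, 16 hr cpd at 37C/5% CO2; LiveBLAzer read first, then CellTiter-Glo 30 min RT, luminescence.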

Measured: Potency

CCC/C=C/CO
inactive: [1] | [2] | [3] | [4] | [5] | [6] | [7] | [8] | [9] | [10] | [11] | [12] | [13] | [14]

CCCCCCCCCC/C=C/C#N
inactive: [1] | [2] | [3] | [4] | [5] | [15] | [6] | [7] | [16] | [10] | [11] | [17] | [12] | [13] | [14]

COc1nc(C)nc(NC(=O)NS(=O)(=O)c2ccccc2OCCCl)n1
inactive: [1] | [2] | [3] | [4] | [5] | [15] | [6] | [8] | [9] | [11] | [12] | [13]

CCCCNC(=S)NCCCC
inactive: [1] | [2] | [3] | [4] | [5] | [15] | [9] | [16] | [11] | [17] | [13] | [14]

CC/C=C\CCOC(=O)C(C)C
inactive: [1] | [2] | [3] | [4] | [5] | [15] | [6] | [7] | [8] | [9] | [11] | [17] | [12] | [13] | [14]

Oc1ccccc1F
inactive: [1] | [2] | [3] | [4] | [5] | [6] | [8] | [9] | [16] | [10] | [11] | [12] | [13] | [14]

O=C1CCCCCCCCCCC(=O)OCCO1
inactive: [1] | [2] | [3] | [4] | [5] | [15] | [6] | [7] | [8] | [16] | [10] | [11] | [12] | [13] | [14]
